Measured values reported in PubChem BioAssay AID602144 (Vanderbilt Specialized Chemistry Center, 2011).
Values without a mark were called inactive. Active and inactive are the calls of the source. No stated cut-off is given here; in the data, active means remaining activity below about 50%; inactive means the rest.

What follows are compounds tested against Phospholipase D1 (Homo sapiens) (UniProt Q13393) (assay: PLD1 inhibitors in cells, Calu-1 cells, single concentration (AID 602144;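 further: tested at 200 nM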)). Conditions: cellular PLD1 activity, hits give low values.
Chain of Phospholipase D1 (Homo sapiens) (Q13393 whole entry, looked up): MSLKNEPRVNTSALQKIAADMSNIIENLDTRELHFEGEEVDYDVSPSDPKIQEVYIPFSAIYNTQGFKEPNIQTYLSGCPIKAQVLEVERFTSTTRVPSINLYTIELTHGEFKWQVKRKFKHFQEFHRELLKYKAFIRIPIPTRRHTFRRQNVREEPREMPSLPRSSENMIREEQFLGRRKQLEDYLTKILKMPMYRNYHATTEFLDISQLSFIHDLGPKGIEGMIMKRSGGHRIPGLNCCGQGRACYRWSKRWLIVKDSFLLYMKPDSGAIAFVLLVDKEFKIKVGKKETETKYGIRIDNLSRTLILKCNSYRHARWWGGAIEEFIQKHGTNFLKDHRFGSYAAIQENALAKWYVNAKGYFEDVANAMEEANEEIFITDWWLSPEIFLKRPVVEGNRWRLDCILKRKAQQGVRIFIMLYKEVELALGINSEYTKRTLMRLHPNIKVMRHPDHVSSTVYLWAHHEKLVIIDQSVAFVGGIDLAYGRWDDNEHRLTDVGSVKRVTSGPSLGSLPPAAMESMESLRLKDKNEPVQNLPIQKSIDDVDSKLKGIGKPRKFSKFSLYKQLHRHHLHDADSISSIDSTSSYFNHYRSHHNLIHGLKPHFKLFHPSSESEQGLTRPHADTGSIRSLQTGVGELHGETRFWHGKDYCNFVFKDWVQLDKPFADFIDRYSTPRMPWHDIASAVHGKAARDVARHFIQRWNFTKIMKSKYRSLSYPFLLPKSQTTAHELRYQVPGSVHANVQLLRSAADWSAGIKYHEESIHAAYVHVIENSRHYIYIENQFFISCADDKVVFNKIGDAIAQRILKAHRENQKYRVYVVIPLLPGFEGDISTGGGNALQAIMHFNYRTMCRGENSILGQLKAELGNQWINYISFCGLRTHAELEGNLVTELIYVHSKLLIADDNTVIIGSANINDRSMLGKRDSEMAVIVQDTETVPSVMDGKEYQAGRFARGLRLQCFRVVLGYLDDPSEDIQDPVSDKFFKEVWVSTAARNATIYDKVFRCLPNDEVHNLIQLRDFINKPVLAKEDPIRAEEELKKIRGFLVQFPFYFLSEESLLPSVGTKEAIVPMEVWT
Chain of Phospholipase D1 (Homo sapiens) (Q13393 whole entry, looked up): as above

Structure (SMILES)	remaining activity
C[C@@H](CN1CCC(n2c(=O)[nH]c3ccccc32)CC1)NC(=O)c1ccc(Cl)c(Cl)c1	20.9% (active)
O=C1c2ccccc2C(=O)N1CCCN1CCC(n2c(=O)[nH]c3ccccc32)CC1	76.2%
NC1(CN2CCC(c3nc4ccccc4[nH]3)CC2)CCCC1 (tested in a mixture with another compound)	81.2%
C[C@@H](CN1CCC(c2nc3ccccc3[nH]2)CC1)NC(=O)c1ccc2ccccc2c1	58.7%
C[C@@H](CN1CCC(n2c(=O)[nH]c3ccccc32)CC1)NC(=O)CCc1ccc(F)cc1	53.9%
O=C(NCCN1CCC(n2c(=O)[nH]c3ccccc32)CC1)c1ccc(-c2ccccc2)o1	38.7% (active)
COc1cccc(N2CCN(CCNC(=O)c3ccc(Cl)cc3)CC2)c1	96.1%
O=c1[nH]c2ccccc2n1C1CCN(CCNS(=O)(=O)c2cccc(C(F)(F)F)c2)CC1	111%
O=C(C1C[C@@H]1c1ccccc1)N1CCC(n2c(=O)[nH]c3cc(Cl)ccc32)CC1 (some centres not stated)	89.8%
C[C@@H](CN1CCC(n2c(=O)[nH]c3ccccc32)CC1)NC(=O)c1ccc(C(F)(F)F)cc1	36.5% (active)
O=C(NCCN1CCN(c2ccncc2)CC1)c1ccc(F)cc1	126%
O=C(NCCN1CCC(n2c(=O)[nH]c3ccccc32)CC1)c1cc(-c2ccccc2)no1	62.9%
C[C@@H](CN1CCC(n2c(=O)[nH]c3ccc(F)cc32)CC1)NC(=O)c1ccc(F)c(F)c1	13.7% (active)
O=c1[nH]c2ccccc2n1C1CCN(CCNS(=O)(=O)c2cccc3cccnc23)CC1	121%
O=C(c1ccc(Cl)cc1)N1CCC2(CC1)C(=O)NCN2c1ccccc1	102%
C[C@@H](CN1CCC(n2c(=O)[nH]c3ccccc32)CC1)NC(=O)c1cc2ccccc2[nH]1	8.14% (active)
O=C(NCCN1CCC2(CC1)CNc1ccccc12)C1CC1c1ccccc1 (configuration not stated)	113%
O=C(NCCN1CCC(n2c(=O)[nH]c3ccccc32)CC1)c1cc2ccccc2c2c1ccc1ccccc12	102%
C[C@@H](CN1CCC(n2c(=O)[nH]c3ccc(F)cc32)CC1)NC(=O)c1ccc(Cl)cc1	17.7% (active)
O=C(NCCN1CCC(n2c(=O)[nH]c3ccccc32)CC1)N1c2ccccc2C=Cc2ccccc21	92.3%
CC(=O)c1cccc(NC(=O)NCCN2CCC(n3c(=O)[nH]c4ccccc43)CC2)c1	137%
Cc1ccccc1NC(=S)NCCN1CCC(n2c(=O)[nH]c3ccccc32)CC1	173%
C[C@@H](CN1CCC(n2c(=O)[nH]c3cc(-c4ccsc4)ccc32)CC1)NC(=O)[C@H]1C[C@@H]1c1ccccc1	41.3% (active)
Cc1ccc(C(=O)N[C@@H](C)CN2CCC(n3c(=O)[nH]c4cc(Br)ccc43)CC2)cc1	13% (active)
O=C(NCCN1CCC(n2c(=O)[nH]c3ccccc32)CC1)NC(c1ccccc1)c1ccccc1	146%
CS(=O)(=O)NCCN1CCC(n2c(=O)[nH]c3ccccc32)CC1	88%
NC1(CN2CCC(n3c(=O)[nH]c4cc(Cl)ccc43)CC2)CCCC1 (tested in a mixture with another compound)	70.2%
